Test results reported in PubChem BioAssay AID485297 (National Center for Advancing Translational Sciences (NCATS), 2010).
The whole screen tested about 320,000 compounds, of which about 9,100 (2.8%) were called active. Roughly 3% stayed inconclusive and do not appear here. Calls come from the whole dose curve; as a rule, active = well fitted activation curve with a large enough effect; inconclusive = small, poorly fitted or top-dose-only effect; inactive = no such curve, though single readings can be large or run the other way. The entries come from a sample that favours actives as a whole.

experiment: qHTS Assay for Rab9 Promoter Activators; conditions: Huh7 Rab9 promoter-luciferase reporter, luminescence, 24 h; series mostly up to 9.22 µM; note: nearly all actives have a fitted effect of over 60% in size
Procedure, shortened: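 Promoter activation is measured as luciferase luminescence in Huh7 cells stably transfected with a Rab9 promoter–luciferase construct, following 24 h compound exposure at 37 °C and 10 min reagent incubation at ambient temperature.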
Potency is the fitted concentration of half-maximal effect.

Potency, inactive:
O=C(OCC(=O)N1CCOCC1)c1ccc2ccccc2c1
COc1ccc(NC(=O)Cn2cc(C(=O)c3ccncc3)c(=O)c3cc(C)ccc32)cc1Cl
CN(CC(=O)Nc1ccc(Cl)cc1)C(=O)c1ccc(COc2ccccc2)cc1
O=C(Nn1cnc2ccccc2c1=O)c1ccccc1
CC(=O)Nc1ccc(NC(=O)COc2ccc(-c3ccccc3)cc2)cc1
Cc1cccc(NC(=O)c2ccccc2NC(=O)C(C)(C)C)n1
O=C1CCC(=O)N(c2ccccc2)N1
COc1ccc(S(=O)(=O)N2CCC(C(=O)OCC(=O)c3ccccc3)CC2)cc1[N+](=O)[O-]
CN(Cc1cnccn1)C(=O)c1cc(COc2cccc(C(F)(F)F)c2)on1
O=C(CN1CCN(S(=O)(=O)/C=C/c2ccccc2)CC1)Nc1ccc(N2CCOCC2)cc1
COc1ccc(/C(C)=N/NC(=O)c2ccc3nc[nH]c3c2)cc1
CC(=NCC1CCCO1)c1c(O)[nH]c(=O)[nH]c1=O (stereo unspecified)
COc1cc2ccccc2cc1C(=O)Nc1ccccc1C
Cc1ccc(Cn2ccc(NC(=O)C3C4CCC(C4)C3C(=O)O)n2)cc1 (stereo unspecified)
Cc1ccc(OCC(=O)N2CCN(S(=O)(=O)c3ccc(Cl)s3)CC2)cc1C
Cn1cc([N+](=O)[O-])c(C(=O)Nc2cnn(Cc3ccc(F)cc3)c2)n1
CC(=O)Cn1cnc2c(cnn2-c2ccccc2)c1=O
O=C(OCc1ccc([N+](=O)[O-])cc1)c1ccccn1
O=C(O)c1ccc2c(c1)C(=O)N(c1ccc(/C=C/C(=O)c3ccccc3)cc1)C2=O
Cc1cc(C)nc(N2CCC(C(=O)Nc3ccc4c(c3)OCCO4)CC2)n1
Cc1ccc(C(=O)Nc2c(C#N)c(C)c(C)n2Cc2ccccc2)cc1
CC(C)CNC(=O)C(=O)NCc1ccccc1
Cc1cccc(C(=O)OCC(=O)Nc2ccc(F)cc2)c1
COc1cccc(-c2cc(C(=O)N3CCN(c4ccccc4OC)CC3)no2)c1
COc1ccc(-c2cc(C(=O)NCCCN3CCCC3=O)c3ccccc3n2)cc1OC
CCN(CC(=O)Nc1ccccc1C(F)(F)F)C(=O)C1CCN(C(=O)Nc2ccccc2)CC1
C=C(C)C1CC=C(C)/C(=N\NC(=O)CNc2ccccc2OC)C1 (stereo unspecified)
COc1ccc([C@H]2CC(=O)C=C(c3ccc(CO)cc3)C2)cc1
COc1ccc([C@H]2CC(=O)C=C(/C=C/c3ccc(Cl)cc3)C2)cc1
N#Cc1ccc(C(=O)OCC(=O)NC(=O)NC2CCCCC2)cc1
CCOCCCn1c(SCC(=O)Nc2cc(OC)ccc2OC)nc2ccccc2c1=O
O=C(Cc1cccs1)Nc1ccc([N+](=O)[O-])cc1
CCN(CC)CCn1c2c(c(SCC(=O)Nc3nc4ccccc4s3)nc1=O)CCCC2
O=C(CN1C(=O)NC2(CCCCC2)C1=O)N1CCN(C(=O)c2cccs2)CC1
O=C(O[C@@H]1[C@H](Cc2ccccc2)NS(=O)(=O)[C@H]2C[C@@H]3C=C[C@]12O3)c1ccccc1Br
CCC(=O)NC(=S)Nc1ccc(NC(=O)c2ccco2)c(Cl)c1
COc1cccc(CNC(=O)CN2C(=O)NC(Cc3ccccc3)(c3ccccc3)C2=O)c1 (stereo unspecified)
O=C(COc1nc2ccccc2nc1N1CCOCC1)NCC(F)(F)F
O=[N+]([O-])c1cc(Br)c(O)c(/C=N/Nc2nc3ccccc3s2)c1
O=C(NNC(=O)c1cc(S(=O)(=O)N2CCCCC2)ccc1Cl)c1ccccc1O
COc1ccc2cc(C(=O)O)n(CC(=O)c3ccccc3)c2c1
O=C(OCC(=O)N1CCc2ccccc21)C1CCCN1S(=O)(=O)c1ccc(Cl)cc1 (stereo unspecified)
CCCN(CCC)CC(O)COc1ccccc1C(=O)Nc1ccccc1 (stereo unspecified)
CCN(CC(=O)Nc1ccccc1C(=O)NC1CC1)Cc1cccs1
O=C(Nc1ccc(Br)cn1)c1ccc([N+](=O)[O-])o1
COc1ccc(C(=O)OCC(=O)c2cc(C)n(CC3CCCO3)c2C)cc1[N+](=O)[O-] (stereo unspecified)
CCC(C)C(N=C1NS(=O)(=O)c2ccccc21)C(=O)N1CCC(C)CC1 (stereo unspecified)
O=C(Nc1ccccc1Cl)O/N=C(/c1ccccc1)c1ccccn1
CC(=O)NC(c1cccs1)c1cc(Br)c2cccnc2c1O (stereo unspecified)
Cn1nc(-c2ccccc2)c(-c2nc(-c3ccc(Cl)cc3)no2)c1Cl
COc1ccc(OC)c(-c2csc(NC(=O)COC(=O)C3CC3)n2)c1
COc1ccc(C(=O)/C=C/c2ccc(OC3CSC3)cc2)cc1
Cc1ccc(NC(=O)C(C)Sc2nnc(C3CC3)n2C2CC2)cc1S(=O)(=O)N1CCOCC1 (stereo unspecified)
Cc1ccc(Nc2nnc(SCC(=O)c3cc4ccccc4o3)s2)cc1C
CC1CC1C(=O)OCC(=O)Nc1cccc(F)c1 (stereo unspecified)
Cc1cc2nc(C)n(CCCNC(=O)Nc3ccccc3)c2cc1C
N#Cc1ccc(CSc2nnc3ccccn23)cc1
O=[N+]([O-])c1ccc2c(c1)Nc1nc3ccccc3nc1N2
c1ccc2cc(CCCc3cc4ccccc4cn3)ncc2c1
Cc1cccc(-c2nc(Nc3ccc(O)cc3)c3ccccc3n2)c1
COc1ccccc1P(=O)(c1ccccc1)c1ccccc1NC(C)=O (stereo unspecified)
Cc1ccc(S(=O)(=O)NCCC(=O)NCc2ccc(Cl)cc2)cc1C
O=C(CSc1ccccc1)Nc1cccc(S(=O)(=O)N2CCCCC2)c1
CCOc1ccccc1NC(=O)Cc1cccs1
Cc1ccc(-n2nc(C)c(C(=O)O)c2-n2cccc2)cc1
Cc1nc(C)c(C(=O)Nc2ccc(C)c(F)c2)o1
O=C(Cn1cc(C(=O)c2cccs2)c2ccccc21)NCc1cccs1
CCOc1ccc(NS(=O)(=O)c2ccc(Cl)c(C(=O)N(C)Cc3cccnc3)c2)cc1
CC1CCCCN1S(=O)(=O)c1ccc(C(=O)Nc2nnc(-c3cccs3)o2)cc1 (stereo unspecified)
O=C(COC(=O)c1cccc(Cl)c1)NC1CCCCCCC1
CSCCC(NC(=O)c1ccco1)C(=O)NCCc1ccc(F)cc1 (stereo unspecified)
C/C(=N\NC(=O)C(N)=O)c1ccc2c(c1)OCCO2
Cc1ccc(NC(=O)COC(=O)C2C3CC4OC(=O)C2C4C3)cc1Cl (stereo unspecified)
Cc1cc(C(F)(F)F)nc(SCC(=O)Nc2nccs2)n1
CCCCN1C(=O)C(=O)N(CC(=O)Nc2cccc(C(C)=O)c2)C1=O
Cc1ccc(C)c(NC(=O)COC(=O)CSc2ccccc2)c1
Cc1ccc(S(=O)(=O)CCC(=O)OCC(=O)NCCc2ccc(S(N)(=O)=O)cc2)cc1
Cc1nc(/N=C(\N)NC(=O)NC2CCCCC2)nc2ccccc12
Cc1nnc(SCc2nc3ccccc3nc2C)s1
O=C(COC(=O)c1ccc2c(c1)OCCO2)NCc1ccccc1
O=C(NCCC1=CCCCC1)c1ccc(Cl)c([N+](=O)[O-])c1
O=C(NCCc1ccc(F)cc1)c1ccc(S(=O)(=O)N2CCCCC2)cc1
O=C(N[C@@H](Cc1c[nH]c2ccccc12)C(=O)O)OCC1c2ccccc2-c2ccccc21
COc1ccc2nc(NC(=O)[C@@H]3CCCN3C(=O)c3cccs3)sc2c1
Cc1cccc(NS(=O)(=O)c2ccc(C)c(C(=O)NCC(c3ccccc3)N(C)C)c2)c1 (stereo unspecified)
COc1ccccc1CNS(=O)(=O)c1cc(C(=O)NCc2ccccn2)c(Cl)cc1Cl
O=C(CN1CCN(c2ccccc2F)CC1)c1ccc2c(c1)OCO2
O=C(NCC#CCSc1nnc(-c2cccc3ccccc23)o1)c1cccs1
CCn1ccnc1CN(C)C(=O)c1cc(COc2ccc(-n3cncn3)cc2)on1

Potency, active:
CCN(CC)CCN1C(=O)C(=O)/C(=C(/O)c2cnn(-c3ccccc3)c2C)C1c1cccs1 (stereo unspecified) 2510 nM
Cc1nc(NC(=O)c2ccc3c(c2)OCCO3)ccc1Br 562 nM
COc1ccc2oc(-c3cccc(NC(=O)CSc4ccc(Cl)cc4)c3)nc2c1 3550 nM
O=C(Nc1ccc(Cl)cn1)c1ccc2c(c1)OCCO2 562 nM
Cc1sc(NC(=O)c2ccc3ncsc3c2)c(C(N)=O)c1C 1580 nM
N#Cc1c(NC(=O)C2CCCO2)sc2c1CCCCC2 (stereo unspecified) 2240 nM
Nc1[nH][nH]c(=O)c1N=Nc1ccc2c(c1)OCO2 3550 nM
Cc1nn2cc(-c3ccc(Cl)cc3)cnc2c1Br 1120 nM
COC(=O)c1sc(NC(=O)c2csc3c2CCCC3)nc1C 3980 nM
CCOC(=O)c1sc(=NC(=O)/C=C/c2cccs2)n(C)c1C 2820 nM
Cc1cccc(-n2cnc(C(=O)Nc3cccnc3)c2)n1 2240 nM
CCOc1ccc2cc(C#N)c(SCC(=O)OC)nc2c1 1580 nM
CN(C)c1ccnc2sc(C(=O)c3ccccc3)c(N)c12 2820 nM
Cc1ccc(-c2nc(-c3ccncc3)no2)c(C)c1 2510 nM
Cc1ccc2nc(-c3ccc(SCC(=O)Nc4cc(C)on4)nc3)[nH]c2c1 3980 nM
NC(=O)CSc1nnc(NC(=O)c2ccc3ccccc3c2)s1 2820 nM
Cc1nc(-c2ccc(NC(=O)c3cccs3)cc2)cs1 398 nM
Cc1ccc(F)c(NC(=O)CCc2ccccc2)c1 2820 nM
CS(=O)(=O)N1CCc2nc(-c3ccccc3)sc2C1 1580 nM
COc1cc(/C=N/NC(=O)c2ccc(N3CCCC3=O)cc2)ccc1O 3980 nM
Cc1ccc(-n2cc3ccc([N+](=O)[O-])cc3n2)cc1 355 nM
COc1ccc(Nc2ncc(F)c(N3CCOCC3)n2)cc1 891 nM
